The text below walks through data of PubChem BioAssay (NCATS).

Holding throughout (assay): Primary qHTS to identify gynecologic anti-cancer compounds using libraries of approved drugs and bioactive compounds (AID 1345084); further: nearly all actives have a fitted effect of over 55% in size
What all share (settings): Gynecologic cancer cell panel viability, ATPlite luminescence, 48 h; series mostly up to 57.5 µM
A general note: In qHTS, concentration-response curves come from the screen itself.

The test system of one experiment is PA-1. In short, it runs like this:
(§1)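 Cell viability after 48 h drug treatment, ATPlite luminescence readout; five doses.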

The test system of another experiment is SKOV3. An outline of the steps: as §1
The next experiment concerns Tov-21-G. In short, it runs like this:
as §1

The next experiment concerns Tov112D. An outline of the steps: as §1

Records with an inconclusive call do not appear. Unmarked numbers belong to inactive results. Activity calls are given as the source filed them. The call rests on the fitted dose curve; in most records, active means well fitted cell-killing curve with a large enough effect; inconclusive means small, poorly fitted or top-dose-only effect, or effect the other way; inactive means flat fitted curve, though single readings scatter.
On the % scale 0 is the no-effect control and ±100 the full control effect; potency means the concentration at half of the fitted maximal effect.

As for `COC(=O)N1CCN(C(=O)Cc2ccc(Cl)c(Cl)c2)[C@@H](CN2CCCC2)C1`, the Potency entry in the experiment with PA-1, in the experiment on SKOV3, in the experiment with Tov-21-G and in the experiment with Tov112D was “inactive” in each case.
For the compound `C=C1[C@@H]2CC[C@@]3(C)[C@H](c4ccoc4)OC(=O)C[C@]13O[C@H]1CC(=O)C(C)(C)[C@H](C(OC(C)=O)C(=O)OC)[C@]12C` (some centres undefined), the Potency entry in the experiment with PA-1, in the experiment with SKOV3, in the experiment on Tov-21-G and in the experiment on Tov112D was “inactive” each time.
Take `CC[C@H]1CN2CC[C@H]1C[C@H]2[C@H](O)c1ccnc2ccc(OC)cc12`: the Potency entry in the experiment with PA-1, in the experiment with SKOV3, in the experiment on Tov-21-G and in the experiment on Tov112D was “inactive” in each case.
For `CCC(C)(OC(C)=O)C(=O)O[C@H]1[C@H](OC(C)=O)C[C@@H]2[C@@](C)([C@@H]3C[C@H]4C=CO[C@H]4O3)[C@H](C)C[C@H](OC(C)=O)[C@@]2(COC(C)=O)[C@@]12CO2` (some centres undefined), the Potency result in the experiment with PA-1, with SKOV3, in the experiment with Tov-21-G and with Tov112D was “inactive” throughout.
With `CC1=C2C(=O)C3[C@@H](CC=C4C[C@@H](O)CC[C@@]43C)[C@@H]2CC[C@]12O[C@@H]1C[C@H](C)CN[C@H]1[C@H]2C` (some centres undefined), the Potency entry in the experiment with PA-1, in the experiment on SKOV3, in the experiment with Tov-21-G and in the experiment on Tov112D was “inactive” each time.
As for `CC1C/C=C/C(O)C(O)CC/C=C/c2cc(O)cc(O)c2C(=O)O1` (centres undefined), the Potency entry in the experiment with PA-1, in the experiment on SKOV3, with Tov-21-G and with Tov112D was “inactive” in each case.
Consider `C[C@H]1O[C@@H](O[C@H]2C[C@@H](O)[C@]3(CO)C4C(CC[C@]3(O)C2)[C@@]2(O)CC[C@H](C3=CC(=O)OC3)[C@@]2(C)C[C@H]4O)[C@@H](O)[C@@H](O)[C@H]1O` (some centres undefined), for which the Potency with PA-1 was 0.562 µM (active); in the experiment with SKOV3, 0.224 µM (active); in the experiment with Tov-21-G, 0.178 µM (active); with Tov112D, 0.112 µM (active).
With `CCN1C[C@]2(COC(=O)c3ccccc3N3C(=O)C[C@H](C)C3=O)CC[C@H](OC)[C@@]34[C@@H]5C[C@H]6[C@H](OC)[C@@H]5[C@](O)(C[C@@H]6OC)[C@](O)([C@@H](OC)[C@H]23)[C@@H]14`, the Potency result with PA-1, with SKOV3, in the experiment on Tov-21-G and with Tov112D was “inactive” in each case.
Consider `Oc1ccc2c3c1O[C@H]1[C@H](N(CCCl)CCCl)CC[C@@]4(O)[C@@H](C2)N(CC2CC2)CC[C@]314`, for which the activity change, negative = cytotoxicity in the experiment on PA-1 is 6.51% [at 11.6 µM]; with SKOV3, 9.08% [at 11.6 µM]; in the experiment on Tov-21-G it was 6.96% [at 11.6 µM]; in the experiment with Tov112D it was 3.75% [at 11.6 µM].
As for `CO[C@@H]1[C@H](O)[C@@H](O[C@@H]2C[C@H]3CC[C@@H]4C(CC[C@]5(C)[C@@H](C6=CC(=O)OC6)CC[C@]45O)[C@@]3(C)[C@H](O)C2)O[C@H](C)[C@@H]1O[C@@H]1O[C@H](CO)[C@@H](O)[C@H](O)[C@H]1O` (some centres undefined), the Potency is 0.398 µM (active) in the experiment on PA-1, 0.562 µM (active) with SKOV3, 0.199 µM (active) in the experiment with Tov-21-G and 0.1 µM (active) in the experiment on Tov112D.
The corresponding values for `OC1(c2ccc(Cl)cc2)c2ccccc2C2=NCCN21` (centres undefined) are “inactive”, “inactive”, “inactive” and “inactive”.
As to `COC1C(O)C(C)OC(OC2C(CO)O[C@@H](O[C@@H]3CC4CCC5C(CC[C@]6(C)[C@@H](C7=CC(=O)OC7)CC[C@]56O)[C@@]4(C)[C@H](O)C3)C(O)C2O)C1O` (some centres undefined), the Potency in the experiment with PA-1 is 2.82 µM (active); in the experiment on SKOV3, 2.82 µM (active); in the experiment with Tov-21-G it was 1 µM (active); with Tov112D it was 0.501 µM (active).
For `CCN1C[C@]2(OC(=O)c3ccccc3NC(C)=O)CC[C@H](OC)[C@@]34[C@@H]2C[C@@H]([C@@H]13)[C@@]1(O)C[C@H](OC)[C@H]2C[C@@H]4[C@]1(O)[C@H]2OC`, the Potency entry with PA-1, in the experiment on SKOV3, in the experiment with Tov-21-G and in the experiment with Tov112D was “inactive” throughout.
With `CC(=O)OC12C(O)C(C)C3(O)C4C=C(C)C(=O)C4CC(CO)=CC3C1C2(C)C` (centres undefined), the Potency entry in the experiment on PA-1, in the experiment with SKOV3, with Tov-21-G and in the experiment with Tov112D was “inactive” throughout.
On to `C[C@@]12C[C@@H](c3ccoc3)OC(=O)C1CC[C@]1(C)[C@H]2[C@H]2C=C[C@]1(O)C(=O)O2` (some centres undefined), for which the Potency result in the experiment on PA-1, in the experiment on SKOV3, in the experiment on Tov-21-G and with Tov112D was “inactive” each time.
In the case of `CN1CCCC1CCOC(c1cc2nccc(C(=O)O)c2[nH]1)c1ccccc1Cl` (centres undefined), the Potency entry with PA-1, with SKOV3, in the experiment with Tov-21-G and with Tov112D was “inactive” throughout.
Turning to `N#CC(OC1OC(COC2OC(CO)C(O)C(O)C2O)C(O)C(O)C1O)c1ccccc1` (centres undefined), the Potency result in the experiment on PA-1, with SKOV3, in the experiment on Tov-21-G and in the experiment on Tov112D was “inactive” each time.
With `COC(=O)[C@@]12C(=O)C(C)C(=O)[C@]1(C)C(C)=C[C@H]1[C@]3(C=O)CC[C@H](OC(C)=O)C(C)(C)[C@H]3CC[C@@]12C` (some centres undefined), the Potency entry in the experiment on PA-1, in the experiment on SKOV3, with Tov-21-G and in the experiment on Tov112D was “inactive” throughout.
Consider `CC(C)C1(OO)C=C2C(=O)CC3C(C)(C(=O)O)CCCC3(C)C2CC1` (centres undefined), for which the Potency entry with PA-1, in the experiment on SKOV3, in the experiment on Tov-21-G and in the experiment on Tov112D was “inactive” in each case.
Turning to `CCC(C)(C#N)O[C@@H]1O[C@H](CO)[C@@H](O)[C@H](O)[C@H]1O` (some centres undefined), the Potency result in the experiment on PA-1, with SKOV3, with Tov-21-G and in the experiment with Tov112D was “inactive” throughout.
For `CCCCCOc1cc2c(cc1-c1cc(/C=C/C(=O)O)ccc1O)C(C)(C)CCC2(C)C`, the Potency entry with PA-1, with SKOV3, with Tov-21-G and in the experiment on Tov112D was “inactive” each time.
